Lmaj promast – reduces viability of Leishmania major promastigotes | resazurin fluorescence viability | inhibition, % at 10 µM | 200,000 tested, 9% active | AID 1063; in the data active = inhibition above about 50%;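 also: promastigotes grown with compound for 44 hours at 28 °C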
INS promoter inh – TRM-6 insulin promoter activity inhibition | AID 1273 | inhibition, % at 2 µM | TRM-6 cells (human fetal islet line), insulin promoter-eGFP reporter, imaging; reporter expression induced with tamoxifen | 130,000 tested, 0.9% active;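 active = inhibition above the mean plus 3 SD, with well images judged a real hit on visual review, cut at about 60% in these data, passing the limit was not always enough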
WT yeast gro inh – growth inhibition of WT yeast, mitochondrial fusion screen; 190,000 tested, 2.1% active; mitochondrial fusion phenotypic screen, WT strain; inhibition, % at 10 µM; in the data active = inhibition above about 58%; tested in S. cerevisiae
ROMK primary – modulates human ROMK potassium channel activity. Tet-inducible ROMK, thallium flux fluorescence; actives lie on both sides. B-score at 10 µM. 130,000 tested, 2% active. AID 1918;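 active = signal ratio slope over the read window, or its plate-corrected B-score, at least 3 SD from the plate mean, either direction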;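 also: B-score of the F/F0 ratio slope over 7 to 12 s after thallium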
KCC2 mod – modulators of human KCC2 chloride dependent transport. Q9H2X9. KCC2 cells, thallium flux FluoZin-2 fluorescence. B-score of Tl+ flux slope (higher = more flux/activation; lower = inhibition) at 10 µM. 190,000 tested, 2.2% active;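 active = thallium flux slope and its plate-corrected score both differing from the plate sample mean at a set confidence after two filtering rounds, in either direction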;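 also: slope of fluorescence scaled to starting intensity during 10 to 20 s after thallium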
Insulin prom up – MIN6 insulin promoter up-regulation | MIN6 insulin promoter-GFP reporter, high-content imaging; stronger effect = higher value | z-score at 5 µM | 190,000 tested, 0.3% active;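 active = z-score above 3 at 5 µM with at least 500 cells counted in the well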
The depositor's hits bear a star. A selection: hits, their analogues and other compounds. The true share with any hit is near 12%.

`CCc1nnc(NC(=O)CSc2nnc(CNC(=O)c3cc(OC)c(OC)c(OC)c3)o2)s1` gave Lmaj promast -3, INS promoter inh 0, WT yeast gro inh 10, ROMK primary -0.046, KCC2 mod 1.2 and Insulin prom up -0.03.
`Cc1ccc(Nc2nc(-c3cccnc3)nc3ccccc23)cc1` gave KCC2 mod -1.5 and Insulin prom up 0.09.
`COc1ccc(C)cc1NC(=O)C(=O)NNC(=O)c1ccco1` gave Lmaj promast -8, WT yeast gro inh 4, KCC2 mod 21* and Insulin prom up 0.86.
Screening O=C(NCCCO)NC(=S)c1cccc2ccccc12 returned Lmaj promast 4, WT yeast gro inh 4, ROMK primary 0.72, KCC2 mod -0.085 and Insulin prom up 0.41.
`Cc1ccc(C(=O)NC(NCc2ccco2)C(Cl)(Cl)Cl)cc1` (centres undefined) gave Lmaj promast 60*, INS promoter inh 6, WT yeast gro inh -5, ROMK primary -0.46, KCC2 mod 0.029 and Insulin prom up 0.95.
`CCOc1cccc(C(=O)Nc2ccc3oc(Cc4ccc(Cl)cc4)nc3c2)c1` gave Lmaj promast 5, INS promoter inh -57, WT yeast gro inh 59*, KCC2 mod -0.059 and Insulin prom up -0.33.
`COc1ccccc1NC(=O)c1ccc2snnc2c1` gave Lmaj promast 99*, WT yeast gro inh 15, ROMK primary 0.29, KCC2 mod 0.73 and Insulin prom up 0.29.
`COc1ccc(C2C=C(C34CC5CC(CC(C5)C3)C4)NC(=S)N2)cc1` (centres undefined) gave Lmaj promast 16, WT yeast gro inh 70*, ROMK primary -0.035, KCC2 mod 0.53 and Insulin prom up -1.7.
Screening O=c1ccnc(SCc2ccccc2Cl)[nH]1 returned Lmaj promast -8, INS promoter inh 20, WT yeast gro inh -8 and Insulin prom up -0.15.
`CCc1ccc(C2C(C(=O)O)c3ccccc3C(=O)N2C)cc1` (centres undefined) gave Lmaj promast -6, WT yeast gro inh -18, ROMK primary 0.41, KCC2 mod -0.33 and Insulin prom up 0.09.
`COc1cccc(-c2nnc(NC(=O)c3ccccc3Br)o2)c1` gave WT yeast gro inh 4, KCC2 mod 2.8 and Insulin prom up 1.9.
Screening Cc1ccc(OCCN2C(=O)C(=O)c3cccc(C)c32)cc1 returned Lmaj promast -15, INS promoter inh 42, WT yeast gro inh -1 and ROMK primary 0.71.
`CCOC(=O)/C(=C/c1c2ccccc2cc2ccccc12)NC(=O)c1ccccc1` gave Lmaj promast 35, INS promoter inh -67, WT yeast gro inh 60* and Insulin prom up -0.12.
For COc1ccc(OC(=O)c2cccc([N+](=O)[O-])c2)c(C(=O)/C=C/c2cccs2)c1 the results were Lmaj promast 73*, INS promoter inh -38, WT yeast gro inh 12, ROMK primary -0.78 and Insulin prom up -0.76.
`CCS(=O)(=O)N1N=C(c2cccc(NS(C)(=O)=O)c2)CC1c1ccccc1` (centres undefined) gave Lmaj promast -3, INS promoter inh -385, WT yeast gro inh 0, ROMK primary -1.8 and KCC2 mod -1.6.
`FC(F)(F)c1nc(N2CCCC2)ncc1-c1nnnn1-c1ccccc1` gave Lmaj promast 17, WT yeast gro inh 60*, ROMK primary -0.55, KCC2 mod -0.66 and Insulin prom up -1.6.
Screening CCC(C)Nc1ncnc2c1cnn2Cc1ccc(Cl)cc1 (centres undefined) returned Lmaj promast 5, WT yeast gro inh 4, KCC2 mod -0.098 and Insulin prom up 1.8.
O=C(C1CC1)N1CCc2cc(Br)cc(S(=O)(=O)NCCCN3CCCC3)c21 was read as Lmaj promast 99*, INS promoter inh 12, WT yeast gro inh -1, ROMK primary -0.26, KCC2 mod 1.1 and Insulin prom up 0.55.
For Cc1nc2ccccn2c1C(=O)C(=O)Nc1cc(F)ccc1F the results were Lmaj promast -7, WT yeast gro inh -2, ROMK primary 1.1 and KCC2 mod -0.19.
Cc1sc(NC(=O)c2ccco2)c(C(c2cccnc2)N2CCN(c3ccc(F)cc3)CC2)c1C (centres undefined) was read as Lmaj promast 80*, INS promoter inh 14, WT yeast gro inh 56, KCC2 mod -0.089 and Insulin prom up -0.9.
`COc1cccc(OCCCN2CCN(S(=O)(=O)c3ccc(NC(C)=O)cc3)CC2)c1` gave Lmaj promast 68*, INS promoter inh -6, WT yeast gro inh -5, ROMK primary -0.63, KCC2 mod 0.096 and Insulin prom up 1.3.
Screening OC(COc1ccc2c(c1)OCO2)CN1CCc2ccccc2C1 (centres undefined) returned Lmaj promast 74*, WT yeast gro inh 2, KCC2 mod 0.52 and Insulin prom up -0.12.
`CCOc1ccc(C(=O)Nc2cc(-c3nc4ccccc4[nH]3)ccc2Cl)cc1[N+](=O)[O-]` gave Lmaj promast 96*, INS promoter inh 48, WT yeast gro inh 16, KCC2 mod -1.2 and Insulin prom up -0.33.
Screening Fc1ccc(C(c2nnnn2C2CCCC2)N(Cc2ccco2)CC2CCCO2)cc1 (centres undefined) returned Lmaj promast 78*, INS promoter inh -68, WT yeast gro inh 14, ROMK primary -0.22, KCC2 mod 0.055 and Insulin prom up 0.23.
Screening CS(=O)(=O)c1ccc(C(=O)N2CCN(Cc3ccccc3)CC2)cc1 returned Lmaj promast -3, INS promoter inh 0, WT yeast gro inh 3, ROMK primary 0.16, KCC2 mod 0.5 and Insulin prom up 0.7.
For Cc1ccc(OS(=O)(=O)c2ccccc2)c(/C=N/N=C2\NC(=O)C(C)S2)c1 (centres undefined) the results were Lmaj promast -4, INS promoter inh -50, WT yeast gro inh 23, ROMK primary 0.55 and KCC2 mod -0.011.
Cc1nc(SCc2nnc(-c3ccc(Cl)cc3)o2)c2c3c(sc2n1)CCC3 was read as Insulin prom up -0.07.
Screening CCc1ccccc1NC(=S)NC1CC2CCC(C1)N2Cc1ccc(F)cc1 (centres undefined) returned Lmaj promast 95*, WT yeast gro inh 0, ROMK primary -1.1 and Insulin prom up -0.32.
`Cc1cc(C)cc(C(=O)OCC(=O)NCC(F)(F)F)c1` gave Lmaj promast -4, INS promoter inh 13, WT yeast gro inh 11, ROMK primary 0.36, KCC2 mod 0.033 and Insulin prom up -0.27.
Screening CCOc1cc(/C=N/n2cnnc2)ccc1OS(=O)(=O)c1ccc(C)cc1 returned Lmaj promast 79*, WT yeast gro inh 18, ROMK primary 0.0076, KCC2 mod -0.25 and Insulin prom up -1.

Screens as filed in PubChem.
